Screening data (PubChem)
HT1080 IDH1KD tx = HT-1080 IDH1 knockdown cell toxicity (counter line); Potency, µM (titrated, usually from 46.1 µM), without a hit: top-dose activity, negative = toxicity, hits mostly cytotoxic; 360,000 compounds, 2% hits; AID 686971; HT-1080 IDH1 knockdown viability, ATP luminescence, 48 h;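 also: potency is read from the fitted curve at half-maximal effect; 0% = DMSO wells and -100% = cell-free medium wells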
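In this qHTS, HT-1080 cells depleted of IDH1 are exposed for 48 h at 37 °C to compound titrations. Toxicity is scored from CellTiter-Glo luminescence, with DMSO as full viability and medium alone as none.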
IL1B secr inh = inflammasome signaling inhibition, IL-1 beta readout. 360,000 compounds, 4.7% hits. THP-1 LPS/ATP IL-1B secretion, AlphaLISA, 16 h; stronger effect = lower value. activity change, % at 57.5 µM. AID 743279; in the data active = activity change below about -50%; inconclusive = mostly about -30% to -49%
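THP-1 cells pretreated 1 hr with compounds (up to 57.5 uM final), then stimulated with LPS (250 ng/mL final) plus ATP (1.25 mM final); secreted IL-1B measured by AlphaLISA after 16 hr, decreased signal indicating inhibition.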
DT40 TDP1 no CPT = qHTS for Inhibitors of human tyrosyl-DNA phosphodiesterase 1 (TDP1): qHTS in cells in absence of CPT; DT40 Tdp1-/- hTDP1 cells, no CPT, ATP luminescence, 48 h; AID 686978, 2013; Potency, µM (titrated, usually from 46.2 µM), inactives show top-dose activity change, negative = growth inhibition, hits mostly inhibitors; 420,000 compounds, 15% hits; also: potency is read from the fitted curve at half-maximal effect; nearly all actives have a fitted effect of over 55% in size
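Camptothecin absent (DMSO only). Human TDP1-complemented DT40 knockout cells, 400 cells/well, 37 °C for minimum 48 hr; ATP measured via CellTiter-Glo, 30 min dark incubation, luminescence.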
TDP1 cell CPT = DT40-hTDP1 cell growth loss with CPT | chicken DT40 Tdp1-/-;hTDP1 cells + 20 nM CPT, ATP luminescence, 48 h | Potency, µM (highest dose often 46.2 µM), for inactives: at the top dose activity change, negative = growth inhibition, usual class: inhibitors | 420,000 compounds, 12% hits | AID 686979; also: potency is read from the fitted curve at half-maximal effect; nearly all actives have a fitted effect of over 55% in size
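Chicken DT40 Tdp1-/- cells complemented with human TDP1, 400 cells/well, exposed to compounds plus 20 nM camptothecin for at least 48 h at 37 C; viability read as ATP content by CellTiter-Glo luminescence.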
HT1080-NT tox = kills 2HG-producing HT-1080-NT fibrosarcoma cells | HT-1080-NT fibrosarcoma viability, CellTiter-Glo ATP luminescence, 48 h | Potency, µM (titrated, usually from 46.1 µM), inactives show top-dose activity, negative = less viability, actives largely listed as cytotoxic | 360,000 compounds, 1.6% hits | AID 686970;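 also: NT is the 2HG producing partner of a matched IDH1 knockdown line; potency is read from the fitted curve at half-maximal effect; 0% = DMSO-treated cells and -100% = media-only wells without cells; nearly all actives have a fitted effect of over 55% in size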
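HT-1080-NT fibrosarcoma cells (2HG-overproducing), 750 cells/well in RPMI with 5% FBS, dosed after 2 h and incubated 48 h at 37C. CellTiter-Glo luminescence normalized to DMSO and no-cell wells; concentration-response curves fitted and classed.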
* marks the source's active call; other numbers are inactive results; ? = inconclusive; . = no result given; [ ] = another dose, or the depositor's remark. A selection: hits, their analogues and other compounds. The true share with any hit is near 19%. Unless noted, calls follow the shape of the dose curve; as a rule, active = well fitted curve in the direction sought with a large enough effect; inconclusive = small, poorly fitted or top-dose-only effect, or another doubt; inactive = no such curve, though single readings can be large; an effect the other way counts as inactive or inconclusive. Unless noted, % is scaled to controls: 0 for no effect and ±100 for the full control effect.

SMILES	HT1080 IDH1KD tx	IL1B secr inh	DT40 TDP1 no CPT	TDP1 cell CPT	HT1080-NT tox
CC(=O)Nc1ccc(-c2ccnc3c2CC(C(=O)NCC2CC2)O3)cc1 (stereo not given)	16µM*	27	8.2µM*	13µM*	?
COc1cc(OC)c(OC)cc1CN1CCC(n2cc(C(=O)N3CCCCC3)nn2)CC1	.	.	-8%	8%[9.04 µM]	.
CC(C)n1nc(C(=O)NNC(=O)c2ccncc2)c2ccccc2c1=O	-5%	12	-20%	-6%	-1%
COc1ccc(-c2noc(CCC(=O)N3CCN(c4ccccc4Br)CC3)n2)cc1	-7%	-15	-1%	4%	0%
Cc1ccc2[nH]c(CSc3nnc(COc4ccccc4C)n3C)cc(=O)c2c1	.	.	15µM*	18µM*	.
Cc1ccc(-c2cc(C(=O)Nc3cccc(S(=O)(=O)N(C)C)c3)c3ccccc3n2)o1	-4%	-18	16µM*	?	-7%
Cc1cccc(OCCCOc2cccc3cccnc23)c1C	?	-7	18µM*	?	?
CCC(=O)N1CCc2cc(S(=O)(=O)NCCC(=O)Nc3cc(C)cc(C)c3)ccc21	8%	-15	-12%	-20%	9%
O=C(N/N=C/C(Cl)=C/c1ccc([N+](=O)[O-])cc1)C(=O)Nc1ccc(C(=O)O)cc1	7%	-52*	21µM*	15µM*	1%
CCCC(=O)NCc1cc(-c2nn(C)c(=O)c3ccccc23)ccc1C	7%	-3	-12%	-28%	14%
Cc1cccc(CNc2cc(-c3ccccc3C)ncn2)c1	.	.	6.5µM*	15µM*	.
Cc1ccc(C)c(S(=O)(=O)N2CCN(C(=O)CNC(=O)c3sc4ccccc4c3Cl)CC2)c1	8%	30	0%	-18%	12%
CCCS(=O)(=O)NC(=O)C1(C)CCN(C(=O)c2nc(C)oc2C)C1 (stereo not given)	7%	24	-3%	1%	17%
Cc1cccc(N2CCN(C(=O)c3c(C)oc4ncnc(N5CCOCC5)c34)CC2)c1C	.	.	-21%	0%	.
COc1ccc(NC(=O)CN(C)Cc2c(F)cccc2Cl)cc1S(=O)(=O)N1CCCCC1	17%	-3	2%	7%	12%
CCOc1ccc(-n2c(SCC(=O)N3CCCCCC3)nc3c([nH]c4ccccc43)c2=O)cc1	.	.	23µM*	21µM*	.
O=C(NC(=C(Cl)Cl)S(=O)(=O)c1ccc(Cl)cc1)c1ccccc1	?	-93*	9.2µM*	6.5µM*	?
CCCCc1nnc(NC(=O)CN2C(=O)NC3(CCCCC3)C2=O)s1	-8%	0	1%	-8%	-3%
CCCN(C(=O)c1cnccn1)c1c(N)n(Cc2ccccc2)c(=O)[nH]c1=O	4%	0	16%	1%	12%
CCN(CC)CCN1C(=O)c2cccc3cc(N)cc(c23)C1=O	33µM*	-78*	7.3µM*	12µM*	33µM*
O=C1CCCCC1(CCc1ccncc1)CCc1ccncc1	-4%	-16	12µM*	18µM*	-3%
O=C(NCc1ccccc1F)c1ccc(CSc2nc3cccnc3n2Cc2ccccc2)cc1	.	.	-8%	-2%	.
COC(=O)C(NC(=O)c1cccnc1Cl)C(C)C (stereo not given)	11%	9	-2%	-18%	14%
CCc1cccc(NC(=O)Cn2nc3c4cc(F)ccc4n(Cc4cccc(C)c4)cc-3c2=O)c1	.	.	-6%	-4%	.
COc1ccc(C(=O)N=c2sc3c(C)ccc(OC)c3n2C)cc1	16%	37	4.1µM*	3.3µM*	-1%
SMILES	HT1080 IDH1KD tx	IL1B secr inh	DT40 TDP1 no CPT	TDP1 cell CPT	HT1080-NT tox
COCCNC(=S)N1CCN(c2ccc(Cl)cc2)CC1	0%	-9	-40%	-26%	-2%
Nc1ncnc2c1nc(Sc1ccc(Cl)cc1)n2[C@H]1OC2COP(=O)(O)O[C@H]2[C@@H]1O (stereo not given in full)	0%	.	-10%	-21%	-11%
CCOC(=O)c1c(-c2ccccc2)oc2ccc(N(C(C)=O)S(=O)(=O)c3ccc(C)cc3)cc12	.	.	10µM*	8.2µM*	.
O=C(CN(c1cc(Cl)ccc1Cl)S(=O)(=O)c1ccccc1)N1CCOCC1	-2%	6	-16%	-27%	-2%
CC(C)(C)c1ccc(C(=O)NCC(c2cccs2)S(=O)(=O)c2ccccc2)cc1 (stereo not given)	.	.	15µM*	16µM*	.
CC(C)(C)c1ccc(-c2noc(CCC(=O)NCc3ccco3)n2)cc1	?	-57*	26µM*	18µM*	?
Brc1nnc2n1-c1ccccc1Sc1ccccc1-2	-1%	?	-22%	-14%	-6%
Cc1c(C)n2c(SCC(=O)N3CCCCC3)nnc2[nH]c1=O	16%	5	-11%	-27%	20%
CCNC(=S)NNc1ccccc1	6.5µM*	-95*	5.2µM*	3.3µM*	8.2µM*
CC(C)NC(=O)C1CCN(C(=O)N2CCOc3ccc(Cl)cc32)CC1	.	.	?	-28%	.
Cc1cnc(C(=O)N2CCN(S(=O)(=O)c3cc(C(F)(F)F)cc(C(F)(F)F)c3)CC2)cn1	0%	11	?	-25%	-5%
CCN(CC)C(=O)[C@H]1CC(CC(=O)NCCN2CCOCC2)C(=O)N2CCc3c([nH]c4ccc(OC)cc34)[C@]12C (stereo not given in full)	9%	-9	-11%	9%	9%
CCCN1CCC(=O)N([C@H](COc2ccccc2)Cc2ccccc2)CC1	-9%	-5	?	26µM*	-1%
CN(C)CCn1c2ccccc2c2nc3ccc([N+](=O)[O-])cc3cc21	?	.	2.9µM*	2.1µM*	-12%
Cc1cccc(N(Cc2ccccc2)C(=O)c2cc(S(=O)(=O)N3CCOCC3)ccc2Cl)c1	-21%	?	15µM*	15µM*	-21%
COc1cccc(CSc2nc3ccncc3[nH]2)c1	-25%	4	18µM*	?	-27%
Cc1cccc(CCNC(=O)C2CCC(CNS(=O)(=O)c3c(C)cc(C)cc3C)CC2)c1 (stereo not given)	.	.	16µM*	?	.
COC(=O)CCCN1C(=O)NC(c2ccc(-c3ccccc3)cc2)C(C(=O)OCc2ccccc2)=C1C (stereo not given)	-4%	-9	?	?	-5%
Oc1cccc(Nc2nc(N3CCOCC3)nc(N3CCOCC3)n2)c1	?	-22	8.2µM*	5.2µM*	-12%
CC(=O)Oc1ccc(NC(=O)CSc2ccccc2)cc1	2%	11	?	?	-1%
Cc1ccc2c(c1)[C@H]1[C@H](CO2)[C@H](c2ccccc2)[C@]2(C)C(=O)Nc3ccc(Cl)cc3C(=O)N12	?	?	15µM*	?	-17%
CCCC(=O)Nc1nc2c(ncn2[C@@H]2O[C@H]3COP(=O)(O)O[C@@H]3[C@@H]2OC(=O)CCC)c(=O)[nH]1	.	.	-13%	4%	.
